# Inconclusive results are not listed. A call without a number means that no potency is given here. A number with no mark means an inactive call. Active and inactive are the calls of the source. Unless noted, calls come from the whole dose curve; as a rule, active = well fitted curve in the direction sought with a large enough effect in the repeat runs; inconclusive = weak or mixed curves; inactive = no such curve, though single readings can be large; an effect the other way counts as inactive or inconclusive.
# Assays:
# [1] = qHTS assay to identify small molecule antagonists of the estrogen related receptor (ERR) signaling pathway from Tox21 library - cell viability counter screen (AID 1224834); note: nearly all actives have a fitted effect of over 30% in size
# Procedure, shortened: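 ERR cells, 2,000/well; 6 h settle at 37 C/5% CO2; pin-tool compound transfer in DMSO; 17.5 h at 37 C; CellTiter-Fluor, 30 min; fluorescence intensity.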
# [2] = target: Luciferin 4-monooxygenase (Photinus pyralis) (UniProt P08659); test: qHTS assay to identify small molecule inhibitors of firefly luciferase (AID 1224835); note: nearly all actives have a fitted effect of over 25% in size; note: potency is the fitted concentration of half-maximal effect; for activity change, negative = inhibition: series mostly up to about 120 µM
# Procedure, shortened: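 Inhibition of purified Photinus luciferase is measured by luminescence. Substrate levels (D-luciferin, ATP) sit at their KM values. Each compound is tested in a concentration series.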
# [3] = qHTS assay to identify small molecule agonists of the constitutive androstane receptor (CAR) signaling pathway - cell viability counter screen (AID 1224836); note: series mostly up to about 92 µM; nearly all actives have a fitted effect of over 45% in size
# Procedure, shortened: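 Multiplexed viability check: HepG2-CYP2B6-hCAR cells, 15-point compound dosing, 0.75 uM PK11195 final, 23 h at 37 C, CellTiter-Fluor fluorescence.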
# [4] = qHTS assay to identify small molecule antagonists of the constitutive androstane receptor (CAR) signaling pathway - cell viability counter screen (AID 1224837); note: series mostly up to about 92 µM; nearly all actives have a fitted effect of over 45% in size
# Procedure, shortened: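 Viability was measured with CellTiter-Fluor in a HepG2 line carrying stably transfected hCAR and a CYP2B6-2.2kb construct. Cells were exposed for 23 hr at 37 C to 15 compound concentrations with 50 nM CITCO as agonist.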
# [5] = qHTS assay to identify small molecule antagonists of the estrogen related receptor signaling pathway with the pleiotropic PPARgamma coactivator (PGC) from Tox21 10K library - cell viability counter screen (AID 1224840; active = well fitted cell-killing curve with a large enough effect in the repeat runs, not every such curve was filed as active; note: nearly all actives have a fitted effect of over 40% in size)
# Procedure, shortened: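 Multiplexed viability counter screen in the PGC/ERR cell line: cells treated with DMSO-dissolved compounds for 17.5 hours at 37 C, then viability measured as CellTiter-Fluor fluorescence.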
# [6] = target: Nuclear receptor subfamily 1 group I member 3 (Homo sapiens) (UniProt Q14994); test: qHTS assay to identify small molecule antagonists of the constitutive androstane receptor (CAR) signaling pathway (AID 1224838);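 note: HepG2 cells stably expressing hCAR with CYP2B6 luciferase reporter stimulated by CITCO; nearly all actives have a fitted effect of over 40% in size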
# Procedure, shortened: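 Antagonist mode used CITCO at a final 50 nM to activate CAR in human hepatoma HepG2 cells carrying stable hCAR and a 2.2 kb CYP2B6 promoter-luciferase construct. Compounds were tested at 15 concentrations over 24 h, with luminescence as the end point.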
# [7] = target: Nuclear receptor subfamily 1 group I member 3 (Homo sapiens) (UniProt Q14994); test: qHTS assay to identify small molecule agonists of the constitutive androstane receptor (CAR) signaling pathway (AID 1224839); note: nearly all actives have a fitted effect of over 15% in size; note: potency is the fitted concentration of half-maximal effect; for activation: series mostly up to about 92 µM
# Procedure, shortened: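 Using human hepatoma HepG2 cells engineered with hCAR and a CYP2B6-2.2kb reporter, 15-concentration compound series were incubated 24 h alongside PK11195 at 0.75 uM final, with luminescence quantified afterwards.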
# [8] = target: Thyrotropin receptor (Homo sapiens) (UniProt P16473); test: qHTS assay to identify small molecule agonists of the thyroid stimulating hormone receptor (TSHR) signaling pathway (AID 1224843; calls by dose curve; note: nearly all actives have a fitted effect of over 45% in size; note: potency is the fitted concentration of half-maximal effect)
# Procedure, shortened: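 A cell-based cAMP HTRF format was run in TSHR-transfected HEK293 cells, 800 per well. Treatment: 30 min, room temperature. Detection: 1 h with labelled cAMP and anti-cAMP cryptate. Concentration-response over 15 points, three replicates.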
# [9] = qHTS assay to identify small molecule antagonists of the estrogen related receptor signaling pathway with the pleiotropic PPARgamma coactivator (PGC) from Tox21 10K library (AID 1224841; call rule not given here; note: series mostly up to about 92 µM; actives are mostly falling curves and most rising ones were filed inactive; nearly all actives have a fitted effect of over 50% in size)
# Procedure, shortened: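 Steps: plate 2,000 PGC/ERR cells per well; incubate 6 h at 37 C with 5% CO2; transfer compounds from DMSO stocks by pin tool; incubate 18 h at 37 C; add One-Glo; measure luminescence 30 min later.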
# [10] = qHTS assay to identify small molecule agonists of the estrogen related receptor signaling pathway with the pleiotropic PPARgamma coactivator (PGC) from Tox21 10K library (AID 1224842); note: nearly all actives have a fitted effect of over 15% in size
# Procedure, shortened: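 Luminescence from One-Glo (30 min, room temperature) measured after PGC/ERR cells had 18 h at 37 C with pinned compound (23 nL in DMSO). Cells had been seeded at 2,000 per well and pre-incubated 6 h.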
# Sequence of Luciferin 4-monooxygenase (Photinus pyralis) (P08659 whole entry, looked up): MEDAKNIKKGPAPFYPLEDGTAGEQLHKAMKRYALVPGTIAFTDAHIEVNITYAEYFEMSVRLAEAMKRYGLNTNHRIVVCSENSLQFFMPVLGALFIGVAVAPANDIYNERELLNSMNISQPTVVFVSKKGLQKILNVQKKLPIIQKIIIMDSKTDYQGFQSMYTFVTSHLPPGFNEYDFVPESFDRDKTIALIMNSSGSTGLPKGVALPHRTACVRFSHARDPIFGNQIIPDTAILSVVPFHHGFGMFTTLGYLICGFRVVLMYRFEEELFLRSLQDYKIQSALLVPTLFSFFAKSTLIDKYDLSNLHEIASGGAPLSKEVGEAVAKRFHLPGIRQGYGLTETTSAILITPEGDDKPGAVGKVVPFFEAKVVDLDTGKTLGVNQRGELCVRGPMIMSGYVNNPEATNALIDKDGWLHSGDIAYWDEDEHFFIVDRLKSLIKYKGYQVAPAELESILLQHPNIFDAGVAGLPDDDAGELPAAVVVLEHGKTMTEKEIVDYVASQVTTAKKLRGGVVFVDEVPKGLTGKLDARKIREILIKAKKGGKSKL
# Sequence of Nuclear receptor subfamily 1 group I member 3 (Homo sapiens) (Q14994 whole entry, looked up): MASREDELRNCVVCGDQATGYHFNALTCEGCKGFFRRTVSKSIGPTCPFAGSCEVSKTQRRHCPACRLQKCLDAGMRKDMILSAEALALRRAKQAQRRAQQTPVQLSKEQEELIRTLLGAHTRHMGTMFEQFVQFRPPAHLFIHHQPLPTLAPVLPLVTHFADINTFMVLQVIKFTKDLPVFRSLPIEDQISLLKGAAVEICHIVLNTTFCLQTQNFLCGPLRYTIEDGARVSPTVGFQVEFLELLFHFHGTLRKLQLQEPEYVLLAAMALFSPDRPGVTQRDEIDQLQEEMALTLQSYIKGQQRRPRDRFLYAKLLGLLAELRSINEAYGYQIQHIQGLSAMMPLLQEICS
# Sequence of Thyrotropin receptor (Homo sapiens) (P16473 whole entry, looked up): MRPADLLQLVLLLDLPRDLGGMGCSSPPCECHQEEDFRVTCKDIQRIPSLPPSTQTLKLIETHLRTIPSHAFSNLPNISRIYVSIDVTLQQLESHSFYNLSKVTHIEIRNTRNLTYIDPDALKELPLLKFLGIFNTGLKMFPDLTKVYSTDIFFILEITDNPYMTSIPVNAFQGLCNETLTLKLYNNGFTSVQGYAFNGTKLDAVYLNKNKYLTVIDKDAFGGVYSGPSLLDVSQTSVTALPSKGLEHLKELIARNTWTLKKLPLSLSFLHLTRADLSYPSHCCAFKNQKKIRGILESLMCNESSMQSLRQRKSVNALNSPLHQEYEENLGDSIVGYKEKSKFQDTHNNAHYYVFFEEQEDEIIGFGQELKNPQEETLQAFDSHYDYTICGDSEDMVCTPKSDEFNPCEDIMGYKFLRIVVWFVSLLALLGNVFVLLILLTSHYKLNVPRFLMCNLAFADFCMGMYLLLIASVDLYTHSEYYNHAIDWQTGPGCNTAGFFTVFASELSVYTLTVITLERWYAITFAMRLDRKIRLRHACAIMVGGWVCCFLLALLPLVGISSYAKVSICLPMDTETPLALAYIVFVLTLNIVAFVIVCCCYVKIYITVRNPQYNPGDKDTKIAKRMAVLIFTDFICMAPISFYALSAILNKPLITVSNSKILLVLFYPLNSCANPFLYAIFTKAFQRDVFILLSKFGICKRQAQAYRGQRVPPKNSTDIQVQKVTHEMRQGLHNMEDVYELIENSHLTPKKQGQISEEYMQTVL
smiles,measurement,setting,value
COc1ccc(S(=O)(=O)N2c3ccc(Cl)cc3[C@@](O)(c3ccccc3Cl)[C@H]2C(=O)N2CCC[C@@H]2C(N)=O)cc1OC,Potency,[1],inactive
same,Potency,[2],inactive
same,Potency,[3],inactive
same,Potency,[4],inactive
same,outcome,[5],inactive
Oc1cn2c(n1)Nc1ccc(Cl)c(Cl)c1C2,"viability change, negative = cytotoxic",[1],0.934% [at 19 µM]
same,"activity change, negative = inhibition",[2],0.455% [at 23.6 µM]
same,"viability change, negative = cytotoxic",[3],-4.95% [at 19 µM]
same,"activity change, negative = cytotoxicity",[4],5.38% [at 19 µM]
same,"activity, negative = inhibition",[6],39.2% [at 19 µM]
same,activation,[7],5.1% [at 19 µM]
same,Potency,[8],0.73 µM (active)
O=C1CC(c2ccc(Cl)cc2)CC(=O)N1,Potency,[1],inactive
same,Potency,[2],inactive
same,Potency,[3],inactive
same,Potency,[4],inactive
same,outcome,[6],inactive
same,Potency,[7],inactive
same,outcome,[5],inactive
same,Potency,[8],inactive
OCCC(F)(F)C(F)(F)C(F)(F)C(F)(F)C(F)(F)C(F)(F)C(F)(F)C(F)(F)F,Potency,[1],inactive
same,Potency,[2],inactive
same,Potency,[3],inactive
same,Potency,[4],inactive
same,outcome,[6],inactive
same,Potency,[7],inactive
same,Potency,[9],inactive
CC(C)CC(C)CC(C)CC(C)COC(=O)c1ccccc1C(=O)OCC(C)CC(C)CC(C)CC(C)C (configuration not stated),Potency,[1],inactive
same,Potency,[2],inactive
same,Potency,[3],inactive
same,Potency,[4],inactive
same,outcome,[5],inactive
same,Potency,[9],inactive
same,outcome,[10],inactive
same,Potency,[8],inactive
CCCN1C[C@H](CSC)C[C@@H]2c3cccc4[nH]cc(c34)C[C@H]21,Potency,[1],inactive
same,Potency,[2],inactive
same,Potency,[3],inactive
same,Potency,[4],inactive
same,outcome,[5],inactive
same,Potency,[8],inactive
C=C(C)C1CCC(C)(O)CC1 (configuration not stated),Potency,[1],inactive
same,Potency,[2],inactive
same,Potency,[3],inactive
same,Potency,[4],inactive
same,outcome,[6],inactive
same,Potency,[7],inactive
same,Potency,[8],inactive
COC(=O)[C@@H]1[C@H]2C[C@H]3c4[nH]c5ccccc5c4CCN3C[C@@H]2CC[C@@H]1O,Potency,[1],inactive
same,Potency,[2],inactive
same,Potency,[3],inactive
same,Potency,[4],inactive
same,outcome,[6],inactive
same,outcome,[5],inactive
same,Potency,[9],inactive
same,outcome,[10],inactive
same,Potency,[8],inactive
CC(C)c1ccc2cc(C(C)C)ccc2c1,Potency,[1],inactive
same,Potency,[2],15.9 µM (active)
same,Potency,[3],inactive
same,outcome,[5],inactive
same,Potency,[8],inactive
CCCCNC1CC(C)(C)NC(C)(C)C1,Potency,[1],inactive
same,Potency,[2],inactive
same,Potency,[3],inactive
same,outcome,[6],inactive
same,Potency,[7],inactive
same,outcome,[5],inactive
same,Potency,[9],inactive
same,outcome,[10],inactive
same,Potency,[8],inactive
C=C(C)C(=O)OCC(C)(C)COC(=O)C(=C)C,Potency,[1],inactive
same,Potency,[2],inactive
same,Potency,[3],inactive
same,outcome,[6],inactive
same,Potency,[7],inactive
same,Potency,[9],inactive
same,outcome,[10],inactive
CC(=O)c1ccc2c(c1)Cc1ccccc1-2,Potency,[1],inactive
same,Potency,[2],25.2 µM (active)
same,Potency,[4],inactive
same,outcome,[6],inactive
same,Potency,[7],54.5 µM (active)
FC(F)(F)c1ccccc1-n1ccnc1,Potency,[1],inactive
same,Potency,[2],inactive
same,Potency,[3],inactive
same,outcome,[6],inactive
same,Potency,[7],inactive
C[C@@H](O)[C@H]1C(=O)N2C(C(=O)O)=C(SCCN=CN)C[C@H]12,Potency,[1],inactive
same,Potency,[2],inactive
same,Potency,[4],inactive
same,outcome,[6],inactive
same,Potency,[7],inactive
same,outcome,[5],inactive
same,Potency,[9],inactive
same,outcome,[10],inactive
same,Potency,[8],inactive
C=C(C)C(=O)OCCOP(=O)(O)OCCOC(=O)C(=C)C,Potency,[1],inactive
same,Potency,[2],inactive
same,Potency,[3],inactive
same,outcome,[6],inactive
same,Potency,[7],inactive
same,outcome,[5],inactive
same,Potency,[9],inactive
same,outcome,[10],inactive
same,Potency,[8],inactive
CCCCOCCOC(=O)COc1nc(Cl)c(Cl)cc1Cl,Potency,[1],inactive
same,Potency,[2],inactive
same,Potency,[3],inactive
same,outcome,[5],inactive
same,Potency,[9],inactive
same,outcome,[10],inactive
